Laboratory results reported in PubChem BioAssay AID1903 (Southern Research Specialized Biocontainment Screening …, 2009).
Among all 310,000 compounds or so, about 1,200 (0.39%) were called active. The rule behind the calls is not given here. A selection follows. Entries with a potency or affinity are not part of this list.

The compounds below were run against Large T antigen (Simian virus 40) (UniProt P03070) (assay: SV40 large T antigen inhibitors, biochemical (AID 1903)). Settings: SV40 large T antigen ATPase/helicase inhibition assay; at 20 µM; active compounds read high.
Large T antigen (Simian virus 40), sequence (P03070 whole entry, looked up): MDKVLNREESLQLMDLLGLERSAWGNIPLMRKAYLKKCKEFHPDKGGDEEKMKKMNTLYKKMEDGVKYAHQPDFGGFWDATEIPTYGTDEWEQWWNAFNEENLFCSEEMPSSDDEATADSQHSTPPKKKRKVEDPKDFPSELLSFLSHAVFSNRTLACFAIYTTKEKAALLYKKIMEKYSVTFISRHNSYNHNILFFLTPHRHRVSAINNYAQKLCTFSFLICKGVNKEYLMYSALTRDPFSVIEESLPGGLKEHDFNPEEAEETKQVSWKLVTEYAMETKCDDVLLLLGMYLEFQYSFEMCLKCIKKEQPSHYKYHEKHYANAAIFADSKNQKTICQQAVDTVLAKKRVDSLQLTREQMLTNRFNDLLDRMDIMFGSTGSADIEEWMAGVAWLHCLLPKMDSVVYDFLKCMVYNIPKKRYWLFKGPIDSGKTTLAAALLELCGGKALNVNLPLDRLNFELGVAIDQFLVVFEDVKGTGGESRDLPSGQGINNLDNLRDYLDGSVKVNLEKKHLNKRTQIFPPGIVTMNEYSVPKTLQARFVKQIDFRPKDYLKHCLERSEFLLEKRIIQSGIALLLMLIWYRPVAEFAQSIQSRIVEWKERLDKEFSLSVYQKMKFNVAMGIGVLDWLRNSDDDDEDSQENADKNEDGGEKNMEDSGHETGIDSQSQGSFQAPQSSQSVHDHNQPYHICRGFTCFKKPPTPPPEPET

inhibition, inactive:
O=C1NN(c2ccccc2)C(=O)/C1=C/c1ccc(Sc2cccc3ccccc23)o1 9.56%, O=Cc1ccc(-c2cccc(C(=O)O)c2)o1 8.85%, CCSc1ccccc1C(=O)N1CCN(c2ccccc2F)CC1 4.24%, CC(C)c1ccc(C2/C(=C(\O)c3ccc4c(c3)OCCO4)C(=O)C(=O)N2CCN2CCOCC2)cc1 (stereo not given) 10.8%, N#C/C(=C\c1ccncc1)c1nc2ccccc2[nH]1 -51.6%, Cc1ccc2nc(/C(C#N)=C/c3ccc(O)c(O)c3)[nH]c2c1 36.8%, Cn1c(CSCc2ccc(F)cc2)nnc1SCC(=O)N1CCN(c2ccccc2)CC1 29.3%, CC1=CN2C(=NC(=O)CC2(C)C(=O)N(CC(=O)NC2CCCC2)Cc2ccccc2)C=C1 (stereo not given) 3.88%, Oc1ccc(Nc2nc(-c3ccc4ccccc4c3)cs2)cc1 35.8%, CCCc1cc(=O)[nH]c(Nc2ccc(Cl)cc2)n1 16.6%, Cc1c(O)c2ccccc2oc1=O 8.49%, COc1c(CC=C(C)C)c(O)cc2oc(=O)c3c4ccc(O)cc4oc3c12 21.6%, O=C1C=C(NC2CC2)C2(CCCCC2)O1 6.12%, C=CCN1C(=O)C2C3C=CC(C2C1=O)C1C2C(=O)N(CC=C)C(=O)C2C31 (stereo not given) 0.93%, Cc1oc2cc(O)ccc2c(=O)c1-c1cnn(-c2ccccc2)c1 1.6%, Cc1oc2c(C)c(O)ccc2c(=O)c1-c1cnn(-c2ccccc2)c1 12.9%, CC(C)N1C(=O)CCC1C(=O)NCc1ccco1 (stereo not given) 10.9%, CCOC(=O)C1=C(CC)Nc2ccccc2N=C1NC(=O)Cn1cnc2ccccc2c1=O -2.64%, S=C(NCC1CCCO1)N1CCN(c2ccccc2)CC1 (stereo not given) 8.18%, CC(C)(C)OC(=O)NCCCC[C@H](NC(=O)c1nc[nH]c1C(=O)NC1CCN(C(=O)OC(C)(C)C)CC1)C(=O)OC(C)(C)C 3.23%, Nc1c(-c2cccc([N+](=O)[O-])c2)nc2ccccn12 15.8%, O=[N+]([O-])c1cccc(-c2ncc3ccccn23)c1 -2.83%, Cc1cc(NC(=O)CSCC(=O)Nc2cc(C(F)(F)F)ccc2N2CCCC2)no1 4.79%, Nc1ncnc2c1ncn2CCOc1ccccc1 3.18%, O=C(N/N=C/c1cc(Cl)c(O)c(Cl)c1)c1cc2c(ccc3ccccc32)o1 29.3%, O=C(N/N=C/c1ccc(O)c(Br)c1)c1cc2c(ccc3ccccc32)o1 -8.03%, O=C(CCc1ccccc1)NNC(=O)c1ccccc1F 10.9%, Cc1ccc(Nc2nc(-c3sc(C)nc3C)cs2)cc1 3.8%, Cc1nc(C)c(-c2csc(Nc3ccc(F)cc3)n2)s1 6.12%, COc1ccc(/C(C)=N\NC(=O)c2ccc3c(c2)OCO3)cc1OC 1.47%, Cc1c(NS(=O)(=O)c2cc(C(=O)NCCN(C)C)ccc2Cl)c(=O)n(-c2ccccc2)n1C 10.6%, C=CCN1C(=O)CSC1=Nc1ccc(O)cc1 27.9%, COc1ccc(N=C2SCC(=O)N2c2ccc(OC)cc2)cc1 13.7%, Cc1cccc(C(=O)NCC(=O)NCC2COc3ccccc3O2)c1 (stereo not given) 23.4%, CCOc1c(/C=C(\C#N)C(N)=O)c2ccccc2n1CC 3.23%, COc1ccc(Oc2nc3ccccc3n3cccc23)cc1 5.06%, CCc1ccc2[nH]c(=O)c(C(c3nnnn3CCOC)N3CCN(c4ccccc4)CC3)cc2c1 (stereo not given) 6%, CCc1ccc2[nH]c(=O)c(C(c3nnnn3CCOC)N3CCN(c4ccc(F)cc4)CC3)cc2c1 (stereo not given) 16.5%, CSCc1cc(N2CCOCC2)nc(-c2ccccc2)n1 9.12%, O=C(Cc1ccc([N+](=O)[O-])cc1)c1c(O)cc(O)cc1O 28%, O=C(CN1C(=O)c2ccccc2S1(=O)=O)Nc1ccccc1 18.1%, COC(=O)CSC1=NS(=O)(=O)c2ccccc21 5.69%, NS(=O)(=O)c1ccc(NC(=O)c2cccc(N3C(=O)c4ccccc4C3=O)c2)cc1 7.91%, COC(=O)CCC(=O)Nc1ccc(N=Nc2ccccc2)cc1 8.53%, COc1ccc(-c2nc(-c3ccccc3)[nH]c(=O)c2C#N)cc1 9.65%, Clc1cc(Cl)cc(C2=NC(Cc3ccccc3)CO2)c1 (stereo not given) 4.6%, COc1ccc(C2C(C#N)=C(N)N(N(C)C)C3=C2C(=O)CCC3)cc1 (stereo not given) 6.69%, COc1ccc(C[C@H]2COC(=O)[C@@H]2Cc2ccc(OC3OC(CO)C(O)C(O)C3O)c(OC)c2)cc1OC (stereo not given in full) 11.3%, COc1cc(/C=C/CO)ccc1O[C@@H]1O[C@H](CO)[C@@H](O)[C@H](O)[C@H]1O 1.74%, CCCCOc1ccc(C(=O)NCC(=O)N2CCN(Cc3ccc4c(c3)OCO4)CC2)cc1 14%, COc1ccc(NC(=O)COc2ccc(C)cc2)c([N+](=O)[O-])c1 5.55%, O=C(NCCOCCNC(=O)OCc1ccccc1)OCc1ccccc1 24.2%, CCOC(=O)c1c(NC(C)=O)sc2c(O)c(Br)ccc12 12.8%, CCOC(=O)c1c(NC(C)=O)sc2c(OC)c(Br)ccc12 1.77%, Cc1cc(C)c(C)c(OCCOCCNCc2ccccc2)c1 -32.9%, COc1ccc(NC(=O)CN(C)Cc2c(F)cccc2Cl)cc1S(=O)(=O)N1CCCCC1 4.49%, CN1C(=O)SC(Nc2ccccc2)C1=O (stereo not given) 5.64%, CN1C(=O)SC(Nc2ccc(F)cc2)C1=O (stereo not given) 20.7%, CCN(CC)S(=O)(=O)c1cccc(-c2cn3cc(C)ccc3n2)c1 8.06%, O=C(NCCC1CCCCN1S(=O)(=O)c1ccccc1)C(=O)NCc1ccncc1 (stereo not given) 4.13%, COc1ccc(-c2cc(C(F)(F)F)nc(N3CCN(C)CC3)n2)cc1 1.63%, CC(=O)Nc1ccc(NC(=O)CSc2nc3ccccc3o2)cc1 5.88%, C/C(=N\NC(=O)CSc1nc2ccccc2o1)c1cccc(O)c1 14.6%, C/C(=N/NC(=O)CSc1nc2ccccc2n1C)c1ccco1 -1.06%, C/C(=N/NC(=O)CSc1nc2ccccc2n1C)c1ccncc1 1.08%, O=C(NC1CCCCC1)C1CCCN1S(=O)(=O)c1ccc(Cl)cc1 (stereo not given) -4.64%, O=C(C1CC1)N1CCN(C(c2ccccc2)c2ccccc2)CC1 20.8%, COc1ccc(NC(=S)N2CCC(NC(=O)c3cccc(C)c3)CC2)cc1 19.3%, FC(F)(F)Oc1ccc(Nc2nc3ccccc3o2)cc1 17%, CS(=O)(=O)c1ccccc1C(=O)Nc1cccc(-c2nc3ccccc3o2)c1 6.81%, CCNC(=S)N/N=C/c1ccc(-c2ccccc2)o1 9.76%, CC(C)Cn1c(=O)c2ccccc2c2ccccc2c1=O 13.4%, O=C(NNC(=O)c1ccccc1-n1cccc1)c1ccc(Cl)cc1 6.79%, CCOc1cc(NC(=S)NC)c(OCC)cc1NC(=O)c1cccs1 9.37%, CCOc1cc(NS(=O)(=O)c2ccc(NC(C)=O)cc2)c(OCC)cc1NC(=O)C(C)C 9.09%, CCCCNC(=O)CNC(=O)c1nn(-c2ccc(OC)cc2OC)c(=O)c2ccccc12 4.78%, CN(C)c1ccc(/C=N/O)cc1 37.8%, CCN(CC)c1ccc(/C=N\NC(N)=O)cc1 24.1%, CN(c1ccccc1)c1ccc(/C=N/N2CCOCC2)cc1 32.7%, CCN(Cc1ccccc1)c1ccc(/C=N/N2CCOCC2)cc1 32.1%, COc1cc(OC)cc(C(=O)Nc2ccc(NC(=O)c3ccco3)c(C)c2)c1 20%, CCOC(=O)c1cccc(NC(=O)CN2CCN(c3ccc(OC)cc3)CC2)c1 38.2%, C=CCC1(CC=C)CCCN1C(=O)CC1C(=O)NCCN1Cc1ccc(OC)c(OC)c1 (stereo not given) 10.2%, O=C(NC1CCC(O)CC1)c1cccc2cccnc12 (stereo not given) 3.23%, O=C(NNC(=S)NC(=O)c1ccccc1[N+](=O)[O-])c1ccccc1O 31.4%, O=C(OCC1OC(n2ncc(=O)[nH]c2=O)C(OC(=O)c2ccccc2)C1OC(=O)c1ccccc1)c1ccccc1 (stereo not given) 6.13%, COC1OC(COC(=O)c2ccccc2)C(OC(=O)c2ccccc2)C1OC(=O)c1ccccc1 (stereo not given) 3.67%, O=C(OCC1OC(n2ccc(=O)[nH]c2=O)C(O)C1OC(=O)c1ccccc1)c1ccccc1 (stereo not given) 11.7%, Cc1cn(C2OC(COC(=O)c3ccccc3)C(OC(=O)c3ccccc3)C2OC(=O)c2ccccc2)c(=O)[nH]c1=O (stereo not given) 4.67%, CC(CCc1ccc(O)cc1)NC1C2CC3CC(C2)CC1C3 (stereo not given) 2.61%, Cc1ccc(NC(=O)c2cc3ccccc3cc2O)cc1 0.83%, CCOC(=O)c1nn(-c2ccc3ccccc3c2)cc1O 27.5%, CN(C)c1ccc(/C=N/NC(N)=S)cc1[N+](=O)[O-] 3.04%, Cc1ccc(/C=C2\NC(=S)NC2=O)cc1[N+](=O)[O-] 10.5%, CC(C)OP(=O)(OC(C)C)C(C)NC(=O)Cc1ccccc1 (stereo not given) 8.79%
